In PubChem BioAssay AID1159580 (chemical genetic matrix, 2015):
Hit rate of the full screen: of about 5,500 compounds, about 2,000 (36%) were called active. Roughly 18% stayed inconclusive and do not appear here. No stated cut-off is given here; in the data, active means normalized growth mostly below about 0.91 (no sharp cut-off); inconclusive means no clear call, values can overlap the other calls; inactive means mostly above about 0.92. The list shows a part of the results.

Assay: chemical genetic growth profiling, strain panel (AID 1159580);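 further: tested at 20 µM; growth read once vehicle control cultures reached saturation at 30 °C; 1 = growth at the plate median or of vehicle wells; lower values mean less growth of the strain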
Conditions: growth OD

Measured: normalized growth

CC(C)=CCc1c(O)cc(C)oc1=O
inactive: S. cerevisiae deletion strains, locus YBR021W, strain FUR4, active compounds read low 1.01 | S. cerevisiae deletion strains, locus YBR229C, strain ROT2, active compounds read low 0.99 | S. cerevisiae deletion strains, locus YCL029C, strain bik1, active compounds read low 0.97 | S. cerevisiae deletion strains, locus YDL035C, strain GPR1, active compounds read low 1.11 | S. cerevisiae deletion strains, locus YDL074C, strain BRE1, active compounds read low 1.12 | S. cerevisiae deletion strains, locus YDL101C, strain DUN1, active compounds read low 0.998 | S. cerevisiae deletion strains, locus YDL185W, strain tfp1, active compounds read low 0.961 | S. cerevisiae deletion strains, locus YDL192W, strain arf1, active compounds read low 1.01 | S. cerevisiae deletion strains, locus YDR101C, strain arx1, active compounds read low 1.01 | S. cerevisiae deletion strains, locus YDR150W, strain NUM1, active compounds read low 1.01 | S. cerevisiae deletion strains, locus YDR162C, strain NBP2, active compounds read low 1.03 | S. cerevisiae deletion strains, locus YDR318W, strain mcm21, active compounds read low 0.986 | S. cerevisiae deletion strains, locus YDR388W, active compounds read low 0.994 | S. cerevisiae deletion strains, locus YDR502C, strain sam2, active compounds read low 0.995 | S. cerevisiae deletion strains, locus YEL061C, strain CIN8, active compounds read low 1.03 | S. cerevisiae deletion strains, locus YER110C, active compounds read low 0.982 | S. cerevisiae deletion strains, locus YER155C, strain BEM2, active compounds read low 0.963 | S. cerevisiae deletion strains, locus YER167W, strain BCK2, active compounds read low 0.991 | S. cerevisiae deletion strains, locus YGL078C, strain dbp3, active compounds read low 0.981 | S. cerevisiae deletion strains, locus YGL086W, strain mad1, active compounds read low 1.01 | S. cerevisiae deletion strains, locus YGL248W, strain PDE1, active compounds read low 1.03 | S. cerevisiae deletion strains, locus YGR135W, strain pre9, active compounds read low 1 | S. cerevisiae deletion strains, locus YGR252W, strain gcn5, active compounds read low 1.03 | S. cerevisiae deletion strains, locus YHR079C, strain IRE1 (second series), active compounds read low 0.962 | S. cerevisiae deletion strains, locus YHR094C, strain hxt1, active compounds read low 0.978 | S. cerevisiae deletion strains, locus YHR129C, strain ARP1, active compounds read low 1.02 | S. cerevisiae deletion strains, locus YHR200W, strain rpn10, active compounds read low 0.975 | S. cerevisiae deletion strains, locus YIL066C, strain RNR3, active compounds read low 1 | S. cerevisiae deletion strains, locus YIL073C, strain SPO22, active compounds read low 1.08 | S. cerevisiae deletion strains, locus YIL125W, strain kgd1, active compounds read low 0.981 | S. cerevisiae deletion strains, locus YIR030C, strain dcg1, active compounds read low 0.991 | S. cerevisiae deletion strains, locus YJL095W, strain BCK1, active compounds read low 1.04 | S. cerevisiae deletion strains, locus YJL134W, strain LCB3, active compounds read low 0.988 | S. cerevisiae deletion strains, locus YJL168C, strain set2, active compounds read low 0.967 | S. cerevisiae deletion strains, locus YJL187C, strain SWE1 (second series), active compounds read low 1 | S. cerevisiae deletion strains, locus YJR043C, strain POL32, active compounds read low 1.08 | S. cerevisiae deletion strains, locus YKL009W, strain mrt4, active compounds read low 1.01 | S. cerevisiae deletion strains, locus YKL068W, active compounds read low 0.98 | S. cerevisiae deletion strains, locus YKL085W, strain MDH1 (second series), active compounds read low 0.972 | S. cerevisiae deletion strains, locus YKL085W, strain MDH1, active compounds read low 0.972 | S. cerevisiae deletion strains, locus YKL190W, strain CNB1, active compounds read low 1.02 | S. cerevisiae deletion strains, locus YKR001C, strain vps1, active compounds read low 1.03 | S. cerevisiae deletion strains, locus YLR039C, strain RIC1, active compounds read low 1.21 | S. cerevisiae deletion strains, locus YLR058C, strain SHM2, active compounds read low 1.01 | S. cerevisiae deletion strains, locus YLR102C, strain apc9, active compounds read low 0.953 | S. cerevisiae deletion strains, locus YLR262C, strain YPT6, active compounds read low 1.19 | S. cerevisiae deletion strains, locus YLR268W, strain sec22, active compounds read low 0.999 | S. cerevisiae deletion strains, locus YLR330W, strain CHS5, active compounds read low 1.01 | S. cerevisiae deletion strains, locus YLR371W, strain rom2, active compounds read low 0.983 | S. cerevisiae deletion strains, locus YLR418C, strain cdc73, active compounds read low 0.987 | S. cerevisiae deletion strains, locus YML016C, strain PPZ1, active compounds read low 0.982 | S. cerevisiae deletion strains, locus YML032C, strain rad52, active compounds read low 0.994 | S. cerevisiae deletion strains, locus YML124C, strain tub3, active compounds read low 0.973 | S. cerevisiae deletion strains, locus YMR078C, strain ctf18, active compounds read low 0.98 | S. cerevisiae deletion strains, locus YMR223W, strain ubp8, active compounds read low 0.99 | S. cerevisiae deletion strains, locus YMR307W, strain GAS1, active compounds read low 1.13 | S. cerevisiae deletion strains, locus YNL067W, strain RPL9B, active compounds read low 1.02 | S. cerevisiae deletion strains, locus YNL128W, strain TEP1, active compounds read low 1.01 | S. cerevisiae deletion strains, locus YNL233W, strain BNI4, active compounds read low 1.05 | S. cerevisiae deletion strains, locus YNL250W, strain rad50, active compounds read low 0.94 | S. cerevisiae deletion strains, locus YNL271C, strain bni1, active compounds read low 0.986 | S. cerevisiae deletion strains, locus YNL298W, strain CLA4, active compounds read low 0.981 | S. cerevisiae deletion strains, locus YNL307C, strain MCK1, active compounds read low 1 | S. cerevisiae deletion strains, locus YNL322C, strain KRE1, active compounds read low 0.995 | S. cerevisiae deletion strains, locus YNR052C, strain pop2, active compounds read low 0.99 | S. cerevisiae deletion strains, locus YOL006C, strain TOP1, active compounds read low 1.26 | S. cerevisiae deletion strains, locus YOL012C, strain htz1 0.881 | S. cerevisiae deletion strains, locus YOL147C, strain pex11, active compounds read low 0.973 | S. cerevisiae deletion strains, locus YOR061W, strain CKA2, active compounds read low 0.991 | S. cerevisiae deletion strains, locus YOR069W, strain VPS5, active compounds read low 0.989 | S. cerevisiae deletion strains, locus YOR136W, strain idh2, active compounds read low 0.972 | S. cerevisiae deletion strains, locus YOR144C, strain elg1, active compounds read low 0.964 | S. cerevisiae deletion strains, locus YOR184W, strain ser1, active compounds read low 1.07 | S. cerevisiae deletion strains, locus YOR316C, strain cot1, active compounds read low 0.971 | S. cerevisiae deletion strains, locus YPL055C, strain LGE1, active compounds read low 1.1 | S. cerevisiae deletion strains, locus YPL241C, strain CIN2, active compounds read low 0.997 | S. cerevisiae deletion strains, locus YPR119W, strain clb2, active compounds read low 0.963 | S. cerevisiae deletion strains, locus YPR141C, strain kar3, active compounds read low 0.954 | S. cerevisiae deletion strains, locus YPR163C, strain tif3, active compounds read low 0.995 | S. cerevisiae deletion strains, locus YPR167C, strain met16, active compounds read low 0.995 | S. cerevisiae deletion strains, strain wtn01, active compounds read low 1.01 | S. cerevisiae strains, strain wild type, active compounds read low 1.04
